# Source: PubChem BioAssay (National Center for Advancing Translational Sciences (NCATS))
# GLP-1R inv ag: acts as inverse agonist at human GLP-1 receptor; P43220; HEK293 GLP-1R CRE-luciferase, luminescence, 24 h; GLP-1R form is constitutively active; Potency, µM (titrated, usually from 38.3 µM), inactives show top-dose activity change, negative = inhibition, usual class: inhibitors; 410,000 tested, 1.6% active; also: potency is read from the fitted curve at half-maximal effect; % is scaled to controls: 0 for no effect and ±100 for the full control effect; nearly all actives have a fitted effect of over 55% in size
#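 Assay principle: reduced luminescence from a cAMP-responsive reporter in HEK293 cells co-expressing a constitutively active GLP-1R. Conditions: 24 hr compound incubation, 37 deg C, 5% CO2.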
# GLS inhibitor: blocks human kidney-isoform glutaminase activity. GLS enzymatic activity, qHTS titration. Potency, µM (top dose mostly 45.5 µM), for the others: top-dose activity change, negative = inhibition, most hits filed as inhibitors. 410,000 tested, 0.21% active; also: potency is read from the fitted curve at half-maximal effect; % is scaled to controls: 0 for no effect and ±100 for the full control effect
#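 Coupled fluorescence readout: glutamate oxidase/HRP/Amplex Red detect glutamate formed by hKGA from L-glutamine (1 mM solution added). Buffer 45 mM KH2PO4 pH 8.2, 0.02% Tween-20; reads at t0 and 30 min RT.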
# KCNH2 3.1 inh: inhibitors of human KCNH2 3.1 potassium channel isoform; U2OS KCNH2 3.1, thallium flux FluxOr; hits give low values; activity change, % (tested at about 1.8 µM); 340,000 tested, 0.95% active; AID 720553;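 active = maximum activity change below -70%; inconclusive = maximum activity change from -70% to -50%; inactive = maximum activity change above -50%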;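 also: thallium influx rate constant from kinetic fluorescence after stimulation buffer; % is scaled to controls: 0 for no effect and ±100 for the full control effect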
#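 Normalized rate constant (relative to positive and negative DMSO controls) derived from a 2 min kinetic fluorescence read after stimulation; U2OS cells expressing the 3.1 isoform via virus at 1.77 x 10^8 /mL.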
# HEK293 tox: cytotoxic in the GLP-1 receptor inverse agonist counter-screen | HEK293 cAMP-luciferase reporter cells, luminescence, 24 h | 410,000 tested, 0.13% active | AID 624418 | Potency, µM (top dose mostly 38.3 µM), for the others: at the top dose activity change, negative = inhibition, hits mostly inhibitors;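 also: loss of luciferase light is scored as toxicity; potency is read from the fitted curve at half-maximal effect; % is scaled to controls: 0 for no effect and ±100 for the full control effect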
#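 Here, cytotoxicity is scored as loss of luminescence. The MLSMR collection was tested on cells seeded in medium containing 10% Nu serum, with a 24 hr compound exposure preceded by 12 hours of culture.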
# GLP-1R agonist: GLP-1 receptor (human) agonism. P43220. AID 624172. 380,000 tested, 0.007% active. HEK293 GLP-1R CRE-luciferase, luminescence, 4-6 h; cells express a hypersensitive GLP-1R form. Potency, µM (doses to about 45.6 µM), inactives show at the highest dose activation, actives largely listed as activators; also: potency is read from the fitted curve at half-maximal effect; % of control where 0% means no effect
# KCNH2 WT inh: inhibitors of human wildtype KCNH2 potassium channel. Q12809. U2OS, BacMam KCNH2, thallium flux FluxOr; hits give low values. activity change, % at 1.84 µM. 340,000 tested, 0.37% active;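 active = maximum activity change below -70%; inconclusive = maximum activity change between -70% and -50%; inactive = maximum activity change above -50%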; also: % is scaled to controls: 0 for no effect and ±100 for the full control effect
#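 U2OS cells were transduced with wild-type KCNH2 virus (2.03 x 10^8 / mL) for 4 h at room temperature, then cultured overnight at 37 C. Thallium flux was read with FluxOr dye. Rate constants were normalized to DMSO controls.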
# The depositor's hits bear a star; ? = inconclusive; / = no result given; [ ] = dose if it differs, or a comment. This is a sample that favours compounds with a hit; in the whole collection about 2.8% have one here. Unless noted, calls follow the shape of the dose curve; as a rule, active = well fitted curve in the direction sought with a large enough effect; inconclusive = small, poorly fitted or top-dose-only effect, or another doubt; inactive = no such curve, though single readings can be large; an effect the other way counts as inactive or inconclusive.
SMILES,GLP-1R inv ag,GLS inhibitor,KCNH2 3.1 inh,HEK293 tox,GLP-1R agonist,KCNH2 WT inh
CN(CC(=O)Nc1ccccc1Br)C(=O)c1ccc2c(=O)n3c(nc2c1)CCC3,-4%,1%,10,-24%,-6%,2
Cc1cccc(/C=c2\s/c(=C\C(=O)C(C)(C)C)[nH]c2=O)c1,8.9µM*,6%,-2,?,1%,-3
O=C(NCc1ccccc1)C(c1cccc2ccccc12)n1c(=O)c(-c2cc3ccccc3[nH]2)nc2ccccc21 (centres undefined),?,/,/,390%,/,/
Cc1ccc(S(=O)(=O)N(CC(=O)NCCSCc2ccco2)c2cc(C)ccc2C)cc1,11µM*,-2%,-5,2%,0%,-4
COc1ccc(-c2nnc(SCC(=O)Nc3ccc(C)c(Cl)c3)nc2-c2ccc(OC)c(OC)c2)cc1OC,-17%,-7%,/,-15%,/,/
O=C1c2ccccc2C(=O)N1CCSC(=S)N1CCOCC1,11%,10%,15,-7%,-10%,-11
COc1ccccc1C(CCNCc1ccc(N(C)C)cc1)c1ccc(OC(C)C)cc1 (centres undefined),?,16%,-15,?,0%,-2
COCCCn1c(=O)c2ccccc2n(Cc2ccc(C)cc2)c1=O,-15%,-16%,-123*,4%,16%,7
O=C(Nc1ccccc1N1CCOCC1)c1ccc(Cl)nc1,14%,3%,-105*,14%,6%,2
O=S(=O)(NCCc1ccc(Cl)cc1)c1ccc(N2CCCCS2(=O)=O)cc1,?,-5%,/,3%,/,/
Cc1ccc(SCC(=O)OCC(=O)N(CC(C)C)c2c(N)n(Cc3ccccc3)c(=O)[nH]c2=O)cc1C,?,0%,-1,-29%,6%,-8
CN1CCN(C(CNC(=O)Nc2ccc(Cl)cc2)c2ccc(F)cc2)CC1 (centres undefined),?,-12%,-6,-16%,11%,3
N#CCCCC#Cc1ccc2c(c1)COc1c3ccccc3nn1-2,2.5µM*,0%,/,6%,-4%,/
O=C(/C=C/c1ccc(Cl)c([N+](=O)[O-])c1)Nc1ccc(NC(=O)c2ccco2)cc1,26%,-1%,-119*,-7%,12%,-36
Cn1c(=O)n(C)c2cc(N3CCOCC3)c(NS(=O)(=O)c3cccc(C#N)c3)cc21,11%,6%,/,60%,/,/
OC(COC(c1ccccc1)c1ccccc1)CN1CCOCC1 (centres undefined),1%,6%,-18,-2%,-1%,/
CCC(=O)N1CCc2cc(S(=O)(=O)NC(Cc3ccccc3)C(=O)NCc3cccc(OC)c3)ccc21 (centres undefined),5%,-1%,/,2%,/,/
Cc1c(C)n(Cc2ccccc2)c2ccc(C(=O)NCCc3ccccc3Cl)cc12,10µM*,-1%,/,1%,/,/
S=C1NC[C@H](Cc2ccccc2)N1CC1CCN(CCCC2CCCC2)CC1,?,5%,-88*,-22%,-4%,-40
CC1CCC(NC(=O)c2ccc3c(c2)OCO3)CC1 (centres undefined),4µM*,0%,9,-2%,0%,8
CCC1Nc2ncnc(N3CCN(c4ccccc4)CC3)c2N(Cc2ccc(Br)cc2)C1=O (centres undefined),?,3%,-88*,6%,0%,6
O=C(Nc1ccc(Cl)cc1)C1CCC(CNS(=O)(=O)c2ccc(Br)s2)CC1 (centres undefined),-14%,-4%,/,-5%,/,/
CCOC(=O)c1c(C)oc2nc(C)nc(NCCCN3CCN(c4ccc(F)cc4)CC3)c12,5%,12%,/,9%,/,/
CCOc1ccc(C(=O)C(C)OC(=O)Cn2[nH]c(=O)c3ccccc3c2=O)cc1 (centres undefined),7%,5%,-73*,4%,1%,5
Cc1ccc(NC(=O)c2ccc(Cl)c(NC(=O)c3cccs3)c2)cc1,10µM*,-2%,12,-17%,17%,21
